Molecules are shown by their SMILES. Whole data set: some 13,000 compounds, median “IFI” near 4, cut for the highest 2% near 17. The entries come from a sample that favours the highest values as a whole.

A short description of the experiment: GSK_TCMDC: Inhibition Frequency Index (IFI). The number of non-kinase HTS assays where a compound showed > 50 % inhibition, expressed as a percentage of the number of such assays in which the compound was tested. The experiment is classed as functional.
As for `CN(C)c1ccc(C(c2ccc(N(C)C)cc2)c2cc([N+](=O)[O-])ccc2Cl)cc1`, the IFI stood at 1.47%.
`C=CCn1c(Sc2ccc(C#N)c([N+](=O)[O-])c2)nnc1-c1ccc(Cl)cc1` registered an IFI of 4.23%.
`O=C(NCCc1ccccc1)N(Cc1ccccc1-c1ccc(CNCCc2ccccc2)cc1)C1CCN(Cc2ccccc2)CC1` registered an IFI of 7.86%.
In the case of `CC1(C)N=C(N)N=C(N)N1OCCCCON1C(N)=NC(N)=NC1(C)C` it was 1.44%; in that of `CCCc1cc(=O)[nH]c(-n2nc(C)cc2NC(=O)C(CC)c2ccccc2)n1` (stereo not drawn), 18.5%.
For the compound `CCN(CC)CCOc1ccc(C(O)(C#CC(O)(c2ccc(OCCN(CC)CC)cc2)c2ccc([N+](=O)[O-])cc2)c2ccc([N+](=O)[O-])cc2)cc1` (stereo not drawn), the IFI amounted to 5.84%.
Take `C[C@H](Cc1ccc(OCCCOc2ccc(C[C@@H](C)NC[C@H](O)c3cccc(Cl)c3)cc2)cc1)NC[C@H](O)c1cccc(Cl)c1`: the IFI amounted to 13.1%.
In turn, `O=C(Nc1ccc(SC(F)(F)F)cc1)Nc1ccnc2ccccc12` showed an IFI of 9.29%.
The compound `O=C(Nc1ccccc1)N(Cc1cccc(-c2cccc(CNCCc3ccccc3)c2)c1)C1CCN(Cc2ccccc2)CC1` gave an IFI of 12.3%.
In the case of `OCCN1CCN(Cc2ccc(-c3ccc(-c4nc5cc(F)ccc5[nH]4)cc3)cc2)CC1`, the IFI was 8.91%.
In the case of `O=C(NCC1CCN(CCN2CCC(c3cn(CCO)c4ccccc34)CC2)CC1)c1ccc(-c2ccc(C(F)(F)F)cc2)cc1` it was 10%; in that of `N#Cc1cccc(Nc2nccc(NCC(O)c3ccccc3C(F)(F)F)n2)c1` (stereo not drawn), 19.2%.
Regarding `O=C(C=Cc1ccc(Cl)c(Cl)c1)NCCCCCN1CCCC(CCCNS(=O)(=O)c2cccc3cccnc23)C1` (stereo not drawn), the IFI turned out to be 5.8%.
The compound `CC(C)(C)c1ccc(CN2CCC(NC(=O)c3ccc(-c4cccc(C(F)(F)F)c4)s3)CC2)cc1` showed an IFI of 13%.
`Cc1ccc(-n2c(Sc3ncnc4sccc34)nnc2N2CCCC2)cc1` yielded an IFI of 6.06%.
In turn, `O=C(Nc1ccc(Cl)cc1)c1cccc2nc(C(F)(F)F)[nH]c12` had an IFI of 21.3%.
With `Cc1ccc(Nc2nccc(Nc3ccc4c(c3)nc(Nc3cc(C(C)(C)C)on3)n4C)n2)cc1S(C)(=O)=O` the figure was 7.63%; with `CN1CCC(NCc2cccc(-c3nn(C)c4nc(NC5CCCC5)ncc34)c2)CC1`, 9.09%; with `CC(C)(CNCc1cccc(Oc2cccc(C(F)(F)F)c2)c1)c1nc(-c2ccnc(N)n2)c(-c2ccc(Cl)c(O)c2)[nH]1`, 4.35%.
In the case of `CC(=NNC(=N)N)c1ccc2c(c1)Cc1ccccc1-2` it was 7.19%; in that of `N=C(NCCCCCCCCNC(=N)Nc1ccc(Cl)cc1)Nc1ccc(Cl)cc1`, 3.65%.
As for `Cc1ccc(NC(=O)Nc2ccc(Cl)cc2)cc1-c1cccc(C(=O)Nc2ccc(F)cc2)c1`, the IFI worked out at 15.9%.
Consider `COc1cccc2c(NN=Cc3cccc(Cl)c3)ccnc12`, for which the IFI was 3.62%.
`COc1cc(CNCCCCCCNCc2cc(OC)c3ccccc3c2OC)c(OC)c2ccccc12` came in with an IFI of 17.3%.
Turning to `COc1ccc(O)c(C(=O)c2cc(C(=O)NC3CCCCC3)c(=O)n(C3CCCCC3)c2)c1`, the IFI worked out at 10.8%.
The compound `COc1ccccc1C1CCN(C2CCC(NC(=O)/C=C/c3ccc4c(c3)OC(F)(F)O4)CC2)CC1` (stereo not drawn) registered an IFI of 9.84%.
In the case of `C=CCOC(=O)N1CCC(CNCc2cccc(-c3ccc(-c4nc5cccc(C)c5[nH]4)s3)c2)C1` (stereo not drawn) it was 3.81%; in that of `CNC(=O)C(C)N(c1ccc(Cl)cc1)c1nc(C(C)(C)C)cs1` (stereo not drawn), 4.76%.
`CNc1ccc(CNCc2ccc(-c3ccc(-c4nc5cc(C(F)(F)F)ccc5[nH]4)cc3)cc2)cc1` registered an IFI of 14.1%.
As to `COc1cc2s/c(=N\C(=O)c3cccc([N+](=O)[O-])c3)n(C)c2cc1OC`, the IFI amounted to 1.72%.
As to `CC(C)Oc1cc2c(cc1NS(=O)(=O)c1ccc(-c3ccc(Cl)cc3)cc1)CCN(C)CC2`, the IFI was found to be 12.4%.
Turning to `C[C@H](Cc1ccc(OCCCCCCCOc2ccc(C[C@@H](C)NC[C@H](O)c3cccc(Cl)c3)cc2)cc1)NC[C@H](O)c1cccc(Cl)c1`, the IFI amounted to 22.1%.
Take `Cc1[nH]c(C)c(-c2ccc(-c3ccc(OC(F)(F)F)cc3)nc2)c(=O)c1Cl`: the IFI is 1.69%.
`Cc1cccc2nc(-c3ccc(-c4ccc(CN5CCCC(N)C5)cc4)s3)[nH]c12` (stereo not drawn) returned an IFI of 5.56%.
In the case of `N=C(/N=C(/NCCCCCCN/C(=N/C(=N)NCc1ccc(Cl)c(Cl)c1)N1CCCCC1)N1CCCCC1)NCc1ccc(Cl)c(Cl)c1`, the IFI was 18.8%.
The compound `C=CCNS(=O)(=O)c1ccc(NC(=O)C(C)Oc2ccc([N+](=O)[O-])cc2)cc1` (stereo not drawn) yielded an IFI of 14.8%.
With `Clc1ccc(CNc2ccnc(NCc3cccnc3N3CCCC3)n2)c(Cl)c1` the figure was 16.7%; with `O=C(NC(Nc1ccc([N+](=O)[O-])cc1)C(Cl)(Cl)Cl)c1ccc(Cl)cc1` (stereo not drawn), 19.9%; with `COC(=O)c1cccc(CNCc2ccc(-c3ccc(-c4nc5cccc(C)c5[nH]4)s3)cc2)c1`, 7.55%.
With `N#Cc1ccc(CN2CCCN(Cc3cccc(NC(=O)c4ccc(-c5ccccc5)cc4)c3)CC2)cc1` the figure was 8.28%.
The compound `CCCCc1ccc(S(=O)(=O)Nc2ccc3c(c2)CCN(Cc2c[nH]c4cnccc24)CC3)cc1` yielded an IFI of 19.4%.
In the case of `O=S(=O)(Nc1cccc(CCN2CCCCC2CCN2CCCC2)c1)c1ccc(-c2ccccc2)cc1` (stereo not drawn), the IFI is 14.5%.
In the case of `CNCCCNCc1ccc(-c2ccc(F)c(Cl)c2)o1` it was 2.78%.
In the case of `FC(F)(F)c1cccc(Nc2nc3nonc3nc2NC2C3CC4CC(C3)CC2C4)c1` (stereo not drawn), the IFI turned out to be 20.6%.
Compound `Cc1[nH]c(C)c(-c2ccc(CCc3ccc(N)cc3)cc2)c(=O)c1Cl` displayed an IFI of 1.89%.
In the case of `CC(C)(C)NS(=O)(=O)c1cc(C(=O)N2CCC(CCN3CCC(C(=O)c4ccc(F)cc4)CC3)(c3cccc(F)c3)CC2)c(Cl)cc1F`, the IFI was determined as 3.55%.
In the case of `CCCCCC(NCCCC)c1ccc(OCCOc2ccc(C(CCCCC)NCCCC)cc2)cc1` (stereo not drawn) it was 16.3%; in that of `CCN(CC)CCCC(C)Nc1c(-c2ccc(OC)cc2)cnc2ccccc12` (stereo not drawn), 0%.
In the case of `COc1cccc(-c2csc(C(=O)NCC3CCN(Cc4ccc(C(C)C)cc4)C3)c2)c1` (stereo not drawn), the IFI came to 8%.
As to `COc1ccc2[nH]c(C(=O)Nc3ccc4[nH]c(-c5ccccc5)nc4c3)cc2c1`, the IFI was 7.69%.
The compound `CC(C)N1CCN(C(CN2CCN(CCCOc3ccc4ccccc4c3)CC2)c2ccc(F)cc2)CC1` (stereo not drawn) returned an IFI of 9.85%.
Turning to `Nc1nc(N)c2cc(C(F)(F)F)ccc2n1`, the IFI was found to be 1.65%.
Compound `O=C(Nc1cccc(C(F)(F)F)c1)Nc1ccc2nonc2c1` returned an IFI of 22.5%.
With `CC(C)COc1ccc(Cl)cc1Cc1ccc(-c2nc3ccc(C(F)(F)F)cc3[nH]2)o1` the figure was 11.3%; with `O=C(Nc1ccc(-c2cccc(-c3nc4cc(C(F)(F)F)ccc4[nH]3)c2)cc1)c1ccoc1`, 7.08%; with `COc1ccccc1CNc1ccnc(NCCc2cccc(C(F)(F)F)c2)n1`, 16%.
In turn, `O=C(Nc1cccc([N+](=O)[O-])c1)Nc1ccc(Cl)c(C(F)(F)F)c1` returned an IFI of 10%.
Compound `COc1ccc(CC2(c3ccc(F)cc3)N=C(N)N(CCCc3ccc4c(c3)OCO4)C2=O)cc1` (stereo not drawn) had an IFI of 6.45%.

(Values after ChEMBL document CHEMBL1157539, “Thousands of chemical starting points for antimalarial lead identification” (Nature, 2010).)
